Source: PubChem BioAssay AID602253 (Broad Institute, 2012)
Measured potencies and affinities stand elsewhere. Calls of active or inactive are those of the source.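 How the source made its calls: active means compounds lowering polarization whose fitted half-maximal concentration is at most twice their top tested dose; inconclusive means flat curve with 30 to 70 percent inhibition, or poor fit; inactive means the rest.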

Target: Golgi-associated PDZ and coiled-coil motif-containing protein (Homo sapiens) (UniProt Q9HD26)
Experiment: CAL PDZ domain peptide-binding inhibitors, dose response, biochemical, fluorescence polarization, Cer-tagged CAL PDZ, dry powder (AID 602253)
Details: Purified CAL PDZ, TMR-peptide fluorescence polarization, 1 h; series mostly up to 35 µM; activity change, negative = inhibition: at the top concentration

Row | Compound | activity change, negative = inhibition
1 | O=C(O)CSc1cc(NS(=O)(=O)c2ccc(Br)cc2)c2ccccc2c1O | -4.08% (inactive)
2 | O=S(=O)(Nc1ccc(O)c2ccccc12)c1ccccc1 | -3.92% (inactive)
3 | CCOc1ccc(S(=O)(=O)Nc2cc(SCC(=O)O)c(O)c3ccccc23)cc1 | -2.74% (inactive)
4 | COc1ccc(S(=O)(=O)Nc2cc(SCC(=O)O)c(O)c3ccccc23)cc1 | -3.93% (inactive)
5 | O=C(O)CSc1cc(NS(=O)(=O)c2ccc(Cl)cc2)c2ccccc2c1O | -5.53% (inactive)
6 | O=S(=O)(Nc1cc(Sc2ccccc2)c(O)c2ccccc12)c1ccc(Cl)cc1 | -3.34% (inactive)
